Results on 31 molecules are retold here after ChEMBL document CHEMBL3433997, “St. Jude Leishmania screening dataset” (2016).

Common to all, as to format: functional
The target of experiment [1] is Solute carrier family 2, facilitated glucose transporter member 1 (Homo sapiens) (UniProt P11166). Nature of the experiment: ST_JUDE_LEISH: Cytotoxicity at 2uM final concentration against transgenic Leishmania Mexicana promastigotes LmGLUT1 that are glucose transport deficient and complemented with the human glucose transporter GLUT1. Activity is measured by DNA content using SYBR green in vitro.
Chain of Solute carrier family 2, facilitated glucose transporter member 1 (Homo sapiens) (P11166 whole entry): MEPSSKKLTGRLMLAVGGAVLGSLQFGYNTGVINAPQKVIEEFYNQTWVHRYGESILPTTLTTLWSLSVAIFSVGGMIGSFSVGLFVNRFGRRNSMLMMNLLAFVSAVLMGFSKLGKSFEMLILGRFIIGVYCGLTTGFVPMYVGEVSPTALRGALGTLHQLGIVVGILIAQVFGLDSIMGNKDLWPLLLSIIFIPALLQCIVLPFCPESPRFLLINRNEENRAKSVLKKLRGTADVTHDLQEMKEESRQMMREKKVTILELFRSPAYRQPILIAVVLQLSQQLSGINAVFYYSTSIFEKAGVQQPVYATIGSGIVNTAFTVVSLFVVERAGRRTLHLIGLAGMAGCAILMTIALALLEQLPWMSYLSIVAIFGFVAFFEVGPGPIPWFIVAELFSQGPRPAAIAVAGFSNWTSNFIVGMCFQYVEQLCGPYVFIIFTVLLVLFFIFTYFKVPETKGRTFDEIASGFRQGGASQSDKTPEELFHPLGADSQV

Experiment [2] addresses Hexose transporter 1 (Plasmodium falciparum) (UniProt O97467). Nature of the experiment: ST_JUDE_LEISH: Cytotoxicity at 2uM final concentration against transgenic Leishmania Mexicana promastigotes LmPfHT that are glucose transport deficient and complemented with the Plasmodium falciparum hexose transporter. Activity is measured by DNA content using SYBR green in vitro.
For experiment [3], the target named is Glucose transporter (Leishmania mexicana) (UniProt O61059). Description: ST_JUDE_LEISH: Cytotoxicity at 2uM final concentration against transgenic Leishmania Mexicana promastigotes LmGT2 that are glucose transport deficient and complemented with the L. Mexicana glucose transporter 2. Activity is measured by DNA content using SYBR green in vitro.

For orientation: inhibition means the relative decrease from the control value, in per cent. For the molecule `CC(CN1CCN(C)CC1)C(=O)Nc1cccc(-c2ccc(-c3nc4cc(C(F)(F)F)ccc4[nH]3)cc2)c1` (stereo not drawn), the values for the inhibition in experiment [1], in experiment [2] and in experiment [3] were 5.29%, 4.14% and 5.41%, respectively.

As to `CS(=O)(=O)c1ccc2c(c1)CCN(CCC1CCC(NC(=O)C(=Cc3cccc(C#N)c3)c3ccc(-c4ccccc4)cc3)CC1)CC2` (stereo not drawn), the inhibition in experiment [1] is 1.14%; in experiment [2] it was 2.77%; in experiment [3], 1.15%.

As to `Cc1nc(-c2ccc(-c3ccc(NC(=O)c4coc5ccc(N6CC(C)N(C)C(C)C6)cc45)cc3)c(C)c2)no1` (stereo not drawn), the inhibition was -0.52% in experiment [1], 0.17% in experiment [2] and 3.28% in experiment [3].

Turning to `CCn1cc(CN2CCCC(C(=O)Nc3ccc(-c4nc5ccccc5[nH]4)cc3)C2)c(C)n1` (stereo not drawn), the inhibition in experiment [1] was 3.61%; in experiment [2], 4.26%; in experiment [3], 3.25%.

On to `CCCC(C)N(Cc1ccc(C(C)(C)C)cc1)C(=O)c1cccc(OC)c1` (stereo not drawn), for which the figures for the inhibition in experiment [1], in experiment [2] and in experiment [3] were -0.57%, -0.47% and -2.72%, respectively.

On to `Cc1cc(N[C@@H](Cc2ccccc2)C(=O)Nc2ccccc2)nc(NCC2CCCCC2)n1`, for which the inhibition in experiment [1] stood at 12.8%; in experiment [2] it was 11.3%; in experiment [3], 10.7%.

As to `COc1ccc(C2CCN(CCCNC(=O)c3ccc(NC(=O)c4ccc(Cl)cc4)cc3)CC2)c(OC)c1`, the inhibition in experiment [1] worked out at 3.85%; in experiment [2], 4.23%; in experiment [3], 3.54%.

Turning to `CCc1cn(C)c2c(N3CCCC3=O)cc(C(=O)N[C@@H](Cc3ccccc3)[C@H](O)CNC(C)(C)c3cccc(OC)c3)cc12`, the results for the inhibition in experiment [1], in experiment [2] and in experiment [3] were 4.6%, 2.52% and 7.65%, respectively.

For the molecule `Cc1cccc2nc(-c3ccc(-c4ccc(CNCc5ccccc5)cc4)cc3)[nH]c12`, the inhibition in experiment [1] came out at 3.54%; in experiment [2], 3.32%; in experiment [3], 4.35%.

`CCOP(=O)(OCC)c1ccc(OC)c(-c2ccc[nH]2)c1`: the inhibition in experiment [1] came to 4.52%; in experiment [2] it was 2.22%; in experiment [3] it was 1.77%.

For the molecule `O=C(Nc1ccc(F)cc1)N1CCCN(c2ccnc3cc(Cl)ccc23)CC1`, the inhibition in experiment [1] was determined as 0.02%; in experiment [2], 0.34%; in experiment [3] it was 1.11%.

As to `CC(C)(CNC(=O)C1CCN(Cc2ccoc2)CC1)c1nc(-c2ccc(Cl)c(O)c2)c(-c2ccncc2)[nH]1`, the inhibition in experiment [1] is -1.41%; in experiment [2] it was 0.07%; in experiment [3], -2.68%.

For the molecule `NC(=O)c1cc2nc(Nc3ccc(F)cc3)nc(Nc3ccc(S(N)(=O)=O)cc3)c2[nH]1`, the inhibition came to 1.3% in experiment [1], 0.26% in experiment [2] and 0.35% in experiment [3].

On to `OC(c1nnc(S)n1-c1ccccc1)C(O)c1nnc(S)n1-c1ccccc1` (stereo not drawn), for which the inhibition came out at 10.1% in experiment [1], 8.57% in experiment [2] and 10% in experiment [3].

In the case of `Cn1cnc(CCNC(=O)c2ccc(-c3cccc(-c4nc5ccccc5[nH]4)c3)cc2)c1`, the inhibition in experiment [1] was 0.8%; in experiment [2], 0.81%; in experiment [3], -1.62%.

For `CCOc1ccc(-c2n[nH]c(C(F)(F)F)c2-c2ccccc2OC)c(O)c1`, the inhibition in experiment [1] came to 2.44%; in experiment [2], 1.89%; in experiment [3], 1.29%.

Take `c1ccc(COc2ccc(Nc3ncnc4cnc(-c5ccc(CN6CCCCC6)o5)cc34)cc2)cc1`: the inhibition came to 1.44% in experiment [1], 1.73% in experiment [2] and 2.99% in experiment [3].

Take `CN(C)c1cc2c(Nc3ccc4nc(Cc5ccccc5)[nH]c4c3)ncnc2cn1`: the figures for the inhibition in experiment [1], in experiment [2] and in experiment [3] were 4.02%, 5.87% and 2.46%, respectively.

On to `CCCc1ccc(NC(=O)c2cccc(CN3CCCN(Cc4cccc(C#N)c4)CC3)c2)cc1`, for which the inhibition is 3.6% in experiment [1], -0.3% in experiment [2] and 1.95% in experiment [3].

Turning to `Fc1cc(Cl)ccc1Nc1ccnc2cc(-c3ccc(CNCCN4CCOCC4)o3)ccc12`, the inhibition in experiment [1] worked out at 1.58%; in experiment [2], 1.07%; in experiment [3], 0.9%.

As to `CN(C)CCC1CCCc2ccc(NC(=O)Nc3ccc(-c4ccncc4)c4ccccc34)cc21` (stereo not drawn), the inhibition in experiment [1] is 4.29%; in experiment [2], 1.03%; in experiment [3] it was -0.88%.

On to `O=C(CCCCCCc1ccccc1)Nc1ccc2nc3c(c(NCc4ccccc4)c2c1)CCCC3`, for which the inhibition was -0.24% in experiment [1], 1.39% in experiment [2] and -2.98% in experiment [3].

In the case of `O=C(Cc1ccccc1)NC(Nc1ccc([N+](=O)[O-])cc1)C(Cl)(Cl)Cl` (stereo not drawn), the inhibition in experiment [1] is -0.19%; in experiment [2], 1.43%; in experiment [3] it was 0.18%.

`COc1ccc(F)cc1-c1ccccc1CNC(=O)c1cnn(-c2ccc([N+](=O)[O-])cc2)c1C(F)(F)F`: the figures for the inhibition in experiment [1], in experiment [2] and in experiment [3] were 2.16%, 2.84% and 4.07%, respectively.

On to `C[C@@H](NC(=O)c1nn(-c2ccc(Cl)cc2)c(=O)c2ccccc12)C(C)(C)C`, for which the figures for the inhibition in experiment [1], in experiment [2] and in experiment [3] were 1.61%, 1.12% and 0.85%, respectively.

As to `Cc1ccc(C)c2sc(N3CCN(C(=O)c4ccc([N+](=O)[O-])o4)CC3)nc12`, the inhibition in experiment [1] stood at 28.7%; in experiment [2], 38.4%; in experiment [3], 7.78%.

`CCCN(CC)CCOC(=O)c1ccccc1`: the inhibition came to 8.35% in experiment [1], 7.44% in experiment [2] and 9.33% in experiment [3].

In the case of `CCN(CC)C(C)(C)CN(Cc1ccc(-c2ccc(C(F)(F)F)cc2)cc1)C(=O)Cn1c(CCc2cccc(F)c2F)nc(=O)c2ccccc21`, the inhibition in experiment [1] was 6.6%; in experiment [2], 5.18%; in experiment [3], 5.98%.

Consider `CN(C)CCOc1ccc(NC(=O)Nc2ccnc3c(Br)cccc23)cc1Cl`, for which the inhibition in experiment [1] is 0.71%; in experiment [2] it was 0.76%; in experiment [3], -0.85%.

Regarding `CC(Oc1c(C2CCN(CCCCNC(=O)c3ccc(-c4ccc(C#N)cc4)cc3)CC2)ccc2c1CCCC2)C(N)=O` (stereo not drawn), the inhibition in experiment [1] is -0.84%; in experiment [2], 1.22%; in experiment [3], 0.3%.

Regarding `CC(=O)Nc1ccc(COc2ccc(Nc3ccnc4cc(-c5ccccn5)ccc34)cc2)cc1`, the inhibition in experiment [1] was found to be 3.41%; in experiment [2], 1.28%; in experiment [3], 1.17%.
